Composite z-score and z-score data for 6 compounds are collected here from PubChem BioAssay.

SMILES strings stand for the structures. The source made the active and inactive calls.

For test [1], the system named is Plasmodium falciparum Sir2 (PF13_0152, Sir2A). The experiment in a line: pfSir2 binders on small-molecule microarrays, primary screen, biochemical, small-molecule microarray, 635 nm fluorescence (AID 1098).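 Further: score merges spot fluorescence intensity with its signal-to-noise ratio.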 The note with it: small-molecule microarray binding, fluorescence 635 nm; higher = more signal.
The nature of test [2]: small-molecule microarray binders of probe aDKK1, primary screen, biochemical, biotinylated probe, 635/667 nm fluorescence (AID 1099).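 Further: score merges 667nm spot fluorescence with signal to noise across triplicate slides.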 The conditions noted are these: higher = more signal.
Test [3] is described as follows: small-molecule microarray binders of probe aCHRDL2, primary screen, biochemical, biotinylated probe, 635/667 nm fluorescence (AID 1100). The note with it: higher = more signal.
Test [4] is described as follows: splicing luciferase reporter signal modulators, primary screen, spliceosome inhibition project, cell-based, HEK293, splice +/- reporter (AID 1101).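 Further: HEK293 cells carrying a splicing-competent luciferase reporter gene; test concentration not given here.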 The note with it: luminescence, 24 h, higher = more signal, called active from +8 up or from −8 down. In general terms: In a reporter assay the amount or activity of a reporter protein is the signal.
The target of test [5] is Fibroblast growth factor 10 (Homo sapiens) (UniProt O15520). The experiment in a line: FGF10 binders on small-molecule microarrays, primary screen, biochemical, small-molecule microarray, 635 nm fluorescence (AID 1102). The note with it: FGF10 binding, fluorescence 635 nm, higher = more signal.
Test [6] deals with glycogen synthase kinase-3 (GSK3A per assay name; protocol says GSK3B). Put plainly: GSK3 binders on small-molecule microarrays, primary screen, biochemical, small-molecule microarray, 635 nm fluorescence, GSK3A (AID 1103). Further: the record names both GSK3A and GSK3B. The conditions noted are these: small-molecule microarray binding, fluorescence 635 nm; higher = more signal.
Test [7] concerns the target Epidermal growth factor receptor (Homo sapiens) (UniProt P00533). Put plainly: EGFR binders on small-molecule microarrays, primary screen, biochemical, small-molecule microarray, 635 nm fluorescence (AID 1104).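 Further: score merges 667 nm emission intensity with spot signal to noise over triplicate slides.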 The note with it: EGFR binding, higher = more signal.
The target of test [8] is Follistatin-related protein 3 (Homo sapiens) (UniProt O95633). The experiment in a line: FSTL3 binders on small-molecule microarrays, primary screen, biochemical, small-molecule microarray, 635 nm fluorescence (AID 1105).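 Further: score merges emission near 667 nm and signal to noise per printed spot across three slides.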 The note with it: FSTL3 binding, higher = more signal.
The target of test [9] is Dickkopf-related protein 1 (Homo sapiens) (UniProt O94907). The experiment in a line: DKK1 binders on small-molecule microarrays, primary screen, biochemical, small-molecule microarray, 635 nm fluorescence scan (AID 1106).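 Further: score merges emission near 667 nm with signal to noise over three replicate slides.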 The conditions noted are these: DKK1 binding, higher = more signal.
Test [10] deals with Inhibin beta A chain (activin A). Put plainly: INHBA (activin A) binders on microarrays, primary screen, biochemical, small-molecule microarray, 635 nm fluorescence scan (AID 1107).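 Further: mouse activin A protein probed at 4.33 µg/mL on printed slides; score merges bound-protein fluorescence near 667 nm with spot signal-to-noise.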 The conditions noted are these: small-molecule microarray binding, higher = more signal.
In test [11] the test system is Human papillomavirus type 1a protein E7 (residues 44-93). Put plainly: HPV1a E7 fragment binders on microarrays, primary screen, biochemical, small-molecule microarray, residues 44-93, 635 nm fluorescence (AID 1108).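 Further: E7 fragment applied at 1 µg/mL in TBST for 1 h at 4 C; score combines spot fluorescence with its signal to noise ratio.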 The note with it: small-molecule microarray binding, fluorescence 635 nm; higher = more signal.
A short description of test [12]: modulators of HCV replicon luciferase signal, primary screen, HCV replication inhibitor project, Huh7 cells, luciferase reporter (AID 1109).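 Further: huh7 hepatoma cells harbouring a luciferase neomycin HCV replicon reporter; luciferase luminescence as measure of HCV replicon replication; test concentration not given here.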 The note with it: 48 h, higher = more signal. (In general: A replicon is a self-replicating genome or part of one, used to study replication in cells.)
Test [13] has as its target Left-right determination factor 2 (Homo sapiens) (UniProt O00292). The experiment in a line: LEFTY2 binders on small-molecule microarrays, primary screen, biochemical, small-molecule microarray, 635 nm fluorescence scan (AID 1110). The note with it: LEFTY2 binding, higher = more signal.
Test [14] concerns the target Calmodulin-1 (Homo sapiens) (UniProt P0DP23). The experiment in a line: CALM1 binders on microarrays, EGTA buffer, profiling panel, biochemical, small-molecule microarray, Cy5-labelled CALM1 (AID 1111).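 Further: labelled calmodulin applied in Tris saline Tween buffer holding calcium plus EGTA and DTT.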 The conditions noted are these: Cy5-CALM1 binding fluorescence, higher = more signal.
Test [15] shares this target. Put plainly: calcium-bound CALM1 binders on microarrays, profiling panel, artefact control for SMM control-protein annotation, biochemical, small-molecule microarray, Cy5-labelled CALM1, plus calcium (AID 1112).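 Further: score merges spot fluorescence with signal to noise from triplicate slides.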 The conditions noted are these: Cy5-CALM1 binding fluorescence, higher = more signal.
The nature of test [16]: small-molecule microarray binders of probe aWnt5a, primary screen, biochemical, biotinylated probe, 635/667 nm fluorescence (AID 1113).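 Further: score merges 667 nm fluorescence intensity with signal-to-noise per printed feature.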 The conditions noted are these: higher = more signal.
A short description of test [17]: small-molecule microarray binders of probe aShh, primary screen, biochemical, biotinylated probe, 635/667 nm fluorescence (AID 1114).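 Further: probe is biotin-labelled aShh protein from a stem cell growth factor screen; measures binding of labelled protein to compounds printed on the slide; score merges feature fluorescence at 667 nm with signal-to-noise.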 The conditions noted are these: higher = more signal.
Test [18] is described as follows: small-molecule microarray binders of probe aNog, primary screen, biochemical, biotinylated probe, 635/667 nm fluorescence (AID 1115).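 Further: probe is biotinylated aNog protein used at 0.15 µg/mL for 1 h at 4 C; z-score combines 667 nm fluorescence of each spot with its signal to noise.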 The conditions noted are these: higher = more signal.
Test [19] has as its target Torsin-1A-interacting protein 1 (Homo sapiens) (UniProt Q5JTV8). Put plainly: LAP1 binders from COS7 cell lysate, primary screen, small-molecule microarray, 635/667 nm fluorescence (AID 1116). The note with it: COS7-hLAP1 lysate binding, 635 nm fluorescence, higher = more signal.
For test [20], the target named is Alpha-bungarotoxin (Bungarus multicinctus) (UniProt P60615). The experiment in a line: alpha-bungarotoxin binders on microarray, profiling panel, artefact control for SMM control protein annotation, biochemical, small-molecule microarray, Alexa647 label, 635/667 nm fluorescence (AID 1117). The conditions noted are these: alpha-BTX-A647 binding fluorescence, higher = more signal.
Chain of Alpha-bungarotoxin (Bungarus multicinctus) (P60615 whole entry, looked up): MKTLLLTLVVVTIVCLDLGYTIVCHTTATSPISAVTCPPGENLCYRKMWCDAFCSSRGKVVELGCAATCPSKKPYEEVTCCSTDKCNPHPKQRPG

Chain of Torsin-1A-interacting protein 1 (Homo sapiens) (Q5JTV8 whole entry, looked up): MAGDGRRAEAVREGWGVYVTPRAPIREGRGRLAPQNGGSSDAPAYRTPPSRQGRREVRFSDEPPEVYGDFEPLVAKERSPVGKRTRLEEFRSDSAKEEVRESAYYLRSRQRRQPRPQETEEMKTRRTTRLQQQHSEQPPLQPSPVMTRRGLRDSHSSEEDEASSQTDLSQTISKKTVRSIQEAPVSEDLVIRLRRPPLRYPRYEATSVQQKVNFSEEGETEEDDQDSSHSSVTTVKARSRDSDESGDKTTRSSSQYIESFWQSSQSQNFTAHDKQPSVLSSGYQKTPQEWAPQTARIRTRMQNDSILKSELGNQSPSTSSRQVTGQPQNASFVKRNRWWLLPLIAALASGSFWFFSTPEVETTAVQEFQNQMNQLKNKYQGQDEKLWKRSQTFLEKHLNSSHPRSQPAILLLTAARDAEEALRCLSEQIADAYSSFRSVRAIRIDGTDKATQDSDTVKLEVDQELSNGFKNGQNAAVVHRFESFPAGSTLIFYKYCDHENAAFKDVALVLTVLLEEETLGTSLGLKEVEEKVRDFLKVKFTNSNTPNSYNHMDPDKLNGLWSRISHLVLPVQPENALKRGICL
Chain of Fibroblast growth factor 10 (Homo sapiens) (O15520 whole entry, looked up): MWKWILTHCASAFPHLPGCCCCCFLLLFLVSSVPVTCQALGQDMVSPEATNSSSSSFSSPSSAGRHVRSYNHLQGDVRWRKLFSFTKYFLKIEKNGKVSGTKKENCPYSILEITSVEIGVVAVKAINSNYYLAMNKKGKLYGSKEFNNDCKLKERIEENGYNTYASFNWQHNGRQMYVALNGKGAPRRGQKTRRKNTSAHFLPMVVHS
Chain of Epidermal growth factor receptor (Homo sapiens) (P00533 whole entry, looked up): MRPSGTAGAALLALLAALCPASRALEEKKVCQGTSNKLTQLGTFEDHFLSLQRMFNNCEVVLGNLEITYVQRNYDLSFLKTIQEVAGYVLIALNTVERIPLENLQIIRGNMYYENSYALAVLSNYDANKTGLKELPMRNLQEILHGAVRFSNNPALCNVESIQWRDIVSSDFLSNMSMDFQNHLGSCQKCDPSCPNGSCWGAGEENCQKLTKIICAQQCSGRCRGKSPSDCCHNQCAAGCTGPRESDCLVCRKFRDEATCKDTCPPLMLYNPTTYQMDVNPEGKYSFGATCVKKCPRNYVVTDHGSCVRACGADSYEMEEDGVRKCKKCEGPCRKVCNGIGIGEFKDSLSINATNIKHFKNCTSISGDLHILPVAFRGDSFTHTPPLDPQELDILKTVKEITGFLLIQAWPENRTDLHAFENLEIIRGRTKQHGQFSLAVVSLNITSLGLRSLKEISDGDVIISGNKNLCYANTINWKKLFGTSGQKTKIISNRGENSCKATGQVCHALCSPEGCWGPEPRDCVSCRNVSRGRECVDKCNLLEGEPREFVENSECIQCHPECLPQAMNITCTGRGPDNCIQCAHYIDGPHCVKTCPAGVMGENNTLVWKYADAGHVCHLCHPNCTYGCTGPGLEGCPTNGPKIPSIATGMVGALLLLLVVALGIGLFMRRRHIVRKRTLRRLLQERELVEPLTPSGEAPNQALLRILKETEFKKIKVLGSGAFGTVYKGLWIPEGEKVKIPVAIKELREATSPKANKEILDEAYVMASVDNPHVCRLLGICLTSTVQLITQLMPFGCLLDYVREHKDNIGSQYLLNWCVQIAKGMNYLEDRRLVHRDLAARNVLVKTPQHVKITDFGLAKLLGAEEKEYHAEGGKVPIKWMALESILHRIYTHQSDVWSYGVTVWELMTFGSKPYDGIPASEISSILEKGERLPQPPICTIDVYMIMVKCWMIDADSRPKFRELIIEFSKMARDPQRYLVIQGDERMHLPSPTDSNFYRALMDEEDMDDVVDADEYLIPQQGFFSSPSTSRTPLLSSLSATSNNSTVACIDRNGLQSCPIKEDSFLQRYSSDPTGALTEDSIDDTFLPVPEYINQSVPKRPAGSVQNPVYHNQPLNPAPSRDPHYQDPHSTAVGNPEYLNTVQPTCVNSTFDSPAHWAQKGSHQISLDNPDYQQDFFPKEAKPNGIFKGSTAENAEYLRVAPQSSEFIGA
Chain of Follistatin-related protein 3 (Homo sapiens) (O95633 whole entry, looked up): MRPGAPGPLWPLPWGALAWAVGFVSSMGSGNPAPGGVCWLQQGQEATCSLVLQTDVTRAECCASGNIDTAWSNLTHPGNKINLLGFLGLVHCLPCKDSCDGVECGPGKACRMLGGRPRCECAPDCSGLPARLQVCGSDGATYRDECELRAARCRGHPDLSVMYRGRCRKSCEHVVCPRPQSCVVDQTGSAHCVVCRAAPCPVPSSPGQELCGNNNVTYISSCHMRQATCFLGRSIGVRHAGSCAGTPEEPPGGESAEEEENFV
Chain of Dickkopf-related protein 1 (Homo sapiens) (O94907 whole entry, looked up): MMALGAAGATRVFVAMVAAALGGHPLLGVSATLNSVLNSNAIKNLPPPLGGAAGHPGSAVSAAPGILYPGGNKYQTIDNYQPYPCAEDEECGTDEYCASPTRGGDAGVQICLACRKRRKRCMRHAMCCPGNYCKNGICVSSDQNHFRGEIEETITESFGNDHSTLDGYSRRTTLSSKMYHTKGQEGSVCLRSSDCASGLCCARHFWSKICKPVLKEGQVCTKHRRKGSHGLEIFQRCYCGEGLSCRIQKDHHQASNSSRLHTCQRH
Chain of Left-right determination factor 2 (Homo sapiens) (O00292 whole entry, looked up): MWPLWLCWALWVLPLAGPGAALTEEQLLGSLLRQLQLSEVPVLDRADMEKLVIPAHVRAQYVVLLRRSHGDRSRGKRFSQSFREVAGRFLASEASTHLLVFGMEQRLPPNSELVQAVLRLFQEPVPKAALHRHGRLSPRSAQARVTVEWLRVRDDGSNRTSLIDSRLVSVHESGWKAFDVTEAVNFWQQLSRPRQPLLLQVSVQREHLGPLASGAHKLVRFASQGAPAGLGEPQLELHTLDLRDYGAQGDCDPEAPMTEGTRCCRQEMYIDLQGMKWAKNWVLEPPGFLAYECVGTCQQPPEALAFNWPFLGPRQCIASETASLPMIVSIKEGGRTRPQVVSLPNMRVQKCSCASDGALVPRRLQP

`C[C@@H]1C=CCC(=O)OC[C@H](C)C(=O)N[C@@H](Cc2ccccc2)C(=O)OC1`: the composite z-score in test [1] is -0.0137; in test [2] it was -0.526; in test [3], -0.683; in [5], 0.3; in test [6] it was -0.0825; in test [7], 0.643. Also, the composite z-score is 0.582 in [8]; 0.909 in [9]; -0.289 in test [10]; -0.118 in [11]; 0.786 in test [13]; -0.273 in [14]. For the same compound, the composite z-score was -0.62 in test [15]; -0.118 in test [16]; -0.414 in [17]; -0.17 in test [18]; -0.232 in test [19]; -0.0092 in [20]. Also, the values for the z-score in [4] and in test [12] were -1.03 (inactive) and 0.962, respectively.

As to `CC(=O)OC[C@H]1O[C@H](CCON=C(C)CCN2CCCc3nc(C)c(C)cc32)C=C[C@@H]1OC(C)=O`, the composite z-score in [1] was 0.773; in test [2], -0.108; in test [3], -0.408; in test [5] it was 0.932; in test [6], 1.24; in test [7] it was 0.986. The composite z-score was 1.16 in test [8]; 0.735 in test [9]; 0.965 in [10]; 1.33 in test [11]; 0.686 in test [13]; -0.191 in test [14]. Also, the composite z-score in test [15] was -0.947; in test [16], -0.0229; in test [17] it was -0.138; in test [18] it was 0.189; in test [19], 0.489; in test [20], 0.133. The figures for the z-score in [4] and in test [12] were 1.06 (inactive) and -0.186, respectively.

Take `CC(=O)OC[C@H]1O[C@@H](ON=C(C)CCN2CCCCc3nc(C)c(C)cc32)[C@H](OC(C)=O)[C@@H](OC(C)=O)[C@@H]1OC(C)=O`: the composite z-score in test [1] was 0.834; in [2], -0.208; in test [3], -0.664; in test [5], 1.23; in [6] it was 1.19; in test [7] it was 1.11. In addition, the composite z-score in test [8] was 1.28; in test [9] it was 1.39; in test [10] it was 0.328; in [11], 1.16; in test [13], 0.962; in test [14], -0.336. The composite z-score was -0.767 in test [15]; -0.0337 in test [16]; 0.0121 in test [17]; -0.0129 in test [18]; 0.479 in [19]; -0.546 in test [20]. Besides, the results for the z-score in test [4] and in test [12] were -1.29 (inactive) and -0.997, respectively.

For the compound `COC(=O)[C@H](C)NC(=O)CCC1CC(OC(=O)NCc2cccc3ccccc23)CC2(CCCC(COC(=O)NCCCN3CCCC3=O)O2)O1` (stereo not given in full), the composite z-score in [1] is 0.666; in test [2] it was -0.102; in test [3], -0.279; in test [5], 0.92; in test [6], 1.17; in test [7], 0.929. Besides, the composite z-score was 0.91 in test [8]; 0.77 in [9]; -0.503 in test [10]; 1.28 in test [11]; 0.943 in test [13]; 0.895 in test [14]. For the same compound, the composite z-score in test [15] is 0.0029; in [16], -0.124; in test [17], -0.455; in test [18], -0.436; in [19], 0.919; in [20], 0.39. The z-score in test [4] was -0.915 (inactive); in test [12] it was -0.0695.

For `CCN1C(=O)[C@H]2[C@H]3[C@H](O)[C@H](O)CC(=NOC[C@@H](O)[C@H]4O[C@@H]5OC(C)(C)O[C@@H]5[C@H]4O)[C@@H]3CC[C@H]2C1=O`, the composite z-score was 1.03 in test [1]; -0.242 in [2]; -0.461 in test [3]; 0.203 in test [5]; -0.246 in [6]; 0.227 in test [7]. For the same compound, the composite z-score was 0.24 in [8]; 0.284 in [9]; 0.46 in test [10]; -0.629 in test [11]; 0.484 in [13]; -0.154 in [14]. For the same compound, the composite z-score in test [15] is -0.324; in test [16], -0.096; in test [17] it was -0.0289; in [18], -0.0733; in test [19] it was -0.209; in [20], 0.0203. Besides, the z-score in test [4] is 0.217 (inactive); in test [12], -0.299.

`COc1ccc(COC(=O)NN=C2C[C@@H](O)[C@@H](O)[C@@H]3[C@@H]4C(=O)N(c5cccc(Oc6ccccc6)c5)C(=O)[C@@H]4CC[C@H]23)cc1`: the composite z-score was 0.328 in test [1]; 0.543 in test [2]; 1.2 in [3]; -0.0908 in [5]; -0.944 in test [6]; -0.479 in test [7]. The composite z-score in test [8] is -0.226; in test [9], -0.767; in [10], 0.212; in [11] it was -0.0321; in test [13] it was -0.35; in [14], 0.0317. For the same compound, the composite z-score in test [15] is 0.176; in test [16] it was -0.215; in [17], -0.2; in test [18], -0.336; in test [19], 0.215; in test [20], 0.971. Besides, the figures for the z-score in [4] and in test [12] were -1.27 (inactive) and -1.46, respectively.
